Biological target: TRIM48
Assay: pooled miR-30 sensor sort-seq; sequence = guide strand
Conditions: shRNA
Also: reference of the scale not given here.

| Sequence | sensor-assay potency score (higher = more potent) |
| --- | --- |
| TGTCGTTCTTAACACACCCAAG | -1.51 |
| TTCTCAAATCTCCACATCGGAA | -1.49 |
| AAACCGAACCTATTTGTCCTGT | 0.0588 |
| TGCTGTATTGTCTTTATGCATT | -1.57 |
| TTCTCTGATTTTCACAAGCTTT | -1.29 |
| TTTCTCTGCTGTATTGTCTTTA | -0.0647 |
| TTTCTTTAACAGCTTCTCCCAG | -0.688 |
| TTAACAGCTTCTCCCAGTGTTC | -1.29 |
| TTCTCTGCTGTATTGTCTTTAT | -1.43 |
| ATGTCGTTCTTAACACACCCAA | -1.03 |
| AACATCTTCTTTGTCTCCCTGT | 0.214 |
| TTCTTTAACAGCTTCTCCCAGT | -0.186 |

Biological target: TRIM50
Assay: as above
Conditions: shRNA

| Sequence | sensor-assay potency score (higher = more potent) |
| --- | --- |
| TGAACTTGTGGTGGTCCTCATT | -1.36 |
| TGCTGTAGTCGAAGCGCTCAGG | -1.06 |
| TTGTGGTGGTCCTCATTGCCGA | -1.14 |
| TTCGCCCTGCTCATAGTGCAGG | -1.35 |
| TTCCGGATGAACTTGTGGTGGT | -0.035 |
| TCCAACTTGAGAGGCTCCGGGG | -1.47 |
| TCATAGTGCAGGTAGAGCCCGA | -0.353 |
| TTCAGCTTGCCCTTACGGCTGG | -0.338 |
| TGGAACTTCCGGATGAACTTGT | -0.0502 |
| TTGGGCAGGGAGCTGCTGCCGT | -1.11 |
| AAAACTTTCCGGAAGAGCCTTT | -0.209 |
| TAGTCGAAGCGCTCAGGCTGGC | -0.915 |

Biological target: TRIM54
Assay: as above
Conditions: shRNA

| Sequence | sensor-assay potency score (higher = more potent) |
| --- | --- |
| TCCATCTGTGTGATCACTGCTT | -0.164 |
| TTGGAGAACATCTCCAGGCAGA | -0.654 |
| TTATTGATCAGCTCCTTGGCCT | -0.188 |
| TCGCTGAGCTCACTCTTCTGGC | -0.97 |
| TGGTTTGGAGAACATCTCCAGG | -1.46 |
| TAGTCTGGCACACCTCCTCCAT | -1.55 |
| TAACAACTGCTTCTGCCTCCGG | -0.255 |
| TTGCCTGCCACCAGCATCGCGA | -1.1 |
| TTTAACAACTGCTTCTGCCTCC | 0.72 |
| AACAACTGCTTCTGCCTCCGGC | -0.512 |
| TTGTCCTCGATAGTCTGGCACA | -1.37 |
| TTTGGAGAACATCTCCAGGCAG | -0.659 |
